# Laboratory results: PMC7862700, “An all-to-all approach to the identification of sequence-specific readers for epigenetic DNA modifications on cytosine”
# Tests used:
# Experiment in all cases: DAPPL (digital affinity profiling via proximity ligation, sequencing); 10 mM Tris-HCl pH 7.5, 50 mM NaCl, 1 mM DTT, 4% glycerol, room temperature, 30 min; GST-TFs on glutathione beads, 16-mer random dsDNA library, 0.1% formaldehyde crosslink after washing; high values mean tight binding
# Conditions in all cases: protein: recombinant; tags: N-terminal GST; dsDNA, one strand shown
# [1] = biological target: T1, ELK1 (Homo sapiens, UniProt P19419 1-428)
# T1 sequence: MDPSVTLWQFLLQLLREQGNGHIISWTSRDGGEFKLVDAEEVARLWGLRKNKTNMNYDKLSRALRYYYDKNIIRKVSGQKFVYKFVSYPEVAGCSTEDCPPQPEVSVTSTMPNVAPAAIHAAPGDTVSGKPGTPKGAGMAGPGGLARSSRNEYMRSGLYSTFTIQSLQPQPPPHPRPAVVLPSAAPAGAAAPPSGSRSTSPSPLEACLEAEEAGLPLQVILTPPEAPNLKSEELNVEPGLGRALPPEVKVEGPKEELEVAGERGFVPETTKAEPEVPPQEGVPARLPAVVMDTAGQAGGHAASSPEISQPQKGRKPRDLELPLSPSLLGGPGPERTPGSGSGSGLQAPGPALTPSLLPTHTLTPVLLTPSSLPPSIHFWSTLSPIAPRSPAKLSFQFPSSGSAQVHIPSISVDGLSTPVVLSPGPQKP
# Outline: (§1)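 GST fusions of human transcription factors were expressed in yeast and captured with glutathione beads. Once given DNA barcodes and pooled alongside a tag-only sample, they were incubated for 30 min at room temperature with 200 nmole of a random double-stranded 16-mer DNA library in Tris/NaCl/DTT/glycerol buffer, then washed, crosslinked (0.1% formaldehyde), proximity-ligated, PCR-amplified and sequenced on an Illumina NextSeq500. The binding signal of each hexamer is its read frequency for a factor divided by its frequency for the tag-only sample.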
# [2] = biological target: T2, GABPA (Homo sapiens, UniProt Q06546 1-454)
# T2 sequence: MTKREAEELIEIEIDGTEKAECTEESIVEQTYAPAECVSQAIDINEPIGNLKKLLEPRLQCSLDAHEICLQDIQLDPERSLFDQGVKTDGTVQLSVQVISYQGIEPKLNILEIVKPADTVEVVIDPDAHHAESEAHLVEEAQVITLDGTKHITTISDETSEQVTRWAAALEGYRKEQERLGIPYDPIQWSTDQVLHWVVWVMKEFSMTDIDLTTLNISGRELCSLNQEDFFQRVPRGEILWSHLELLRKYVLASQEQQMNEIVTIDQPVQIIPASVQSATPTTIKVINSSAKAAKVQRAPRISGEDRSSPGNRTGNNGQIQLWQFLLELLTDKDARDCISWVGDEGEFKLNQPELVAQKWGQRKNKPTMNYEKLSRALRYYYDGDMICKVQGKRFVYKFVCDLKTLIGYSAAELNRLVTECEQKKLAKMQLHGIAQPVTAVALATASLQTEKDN
# Outline: as §1
# [3] = biological target: T3, ERG (Homo sapiens, UniProt P11308 1-479)
# T3 sequence: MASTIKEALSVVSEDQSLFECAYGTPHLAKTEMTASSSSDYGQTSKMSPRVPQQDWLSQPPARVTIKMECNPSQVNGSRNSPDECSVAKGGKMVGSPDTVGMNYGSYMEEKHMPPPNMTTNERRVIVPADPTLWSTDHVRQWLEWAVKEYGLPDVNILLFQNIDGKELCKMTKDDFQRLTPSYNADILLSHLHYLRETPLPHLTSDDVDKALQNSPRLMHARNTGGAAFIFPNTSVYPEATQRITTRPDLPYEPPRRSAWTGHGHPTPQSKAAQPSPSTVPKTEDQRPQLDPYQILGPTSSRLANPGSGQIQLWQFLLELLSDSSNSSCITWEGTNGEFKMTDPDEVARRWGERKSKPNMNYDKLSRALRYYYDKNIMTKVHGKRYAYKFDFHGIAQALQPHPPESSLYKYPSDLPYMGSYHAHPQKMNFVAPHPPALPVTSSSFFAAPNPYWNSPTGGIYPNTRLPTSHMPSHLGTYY
# Outline: as §1
# [4] = biological target: ELF1 (Homo sapiens, UniProt P32519 1-619)
# Sequence of ELF1 (P32519 whole entry): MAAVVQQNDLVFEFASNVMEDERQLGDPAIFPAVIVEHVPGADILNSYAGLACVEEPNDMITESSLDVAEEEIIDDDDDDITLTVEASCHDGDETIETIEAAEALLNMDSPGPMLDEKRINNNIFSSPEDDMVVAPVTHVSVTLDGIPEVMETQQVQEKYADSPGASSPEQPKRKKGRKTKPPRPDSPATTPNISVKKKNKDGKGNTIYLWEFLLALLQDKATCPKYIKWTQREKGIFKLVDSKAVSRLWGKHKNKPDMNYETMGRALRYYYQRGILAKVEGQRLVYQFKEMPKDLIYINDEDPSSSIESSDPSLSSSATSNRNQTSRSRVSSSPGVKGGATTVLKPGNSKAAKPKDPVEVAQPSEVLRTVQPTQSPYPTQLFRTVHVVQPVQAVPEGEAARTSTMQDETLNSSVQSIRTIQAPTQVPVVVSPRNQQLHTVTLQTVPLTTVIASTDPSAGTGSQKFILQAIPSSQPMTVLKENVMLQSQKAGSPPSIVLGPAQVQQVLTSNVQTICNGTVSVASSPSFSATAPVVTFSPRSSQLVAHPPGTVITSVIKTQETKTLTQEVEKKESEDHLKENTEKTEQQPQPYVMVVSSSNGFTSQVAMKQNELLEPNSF
# Outline: as §1
# [5] = biological target: T4, EHF (Homo sapiens, UniProt Q9NZC4 1-300)
# T4 sequence: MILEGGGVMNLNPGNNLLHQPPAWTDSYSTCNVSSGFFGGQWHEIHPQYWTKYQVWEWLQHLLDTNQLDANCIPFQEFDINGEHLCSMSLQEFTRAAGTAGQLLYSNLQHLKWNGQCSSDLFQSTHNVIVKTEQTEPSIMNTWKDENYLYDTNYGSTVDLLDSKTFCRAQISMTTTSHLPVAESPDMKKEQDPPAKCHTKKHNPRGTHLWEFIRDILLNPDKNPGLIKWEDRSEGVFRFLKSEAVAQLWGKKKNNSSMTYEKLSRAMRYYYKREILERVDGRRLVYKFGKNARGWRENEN
# Outline: as §1
# [6] = biological target: SPIB (Homo sapiens, UniProt Q01892 1-262)
# Sequence of SPIB (Q01892 whole entry): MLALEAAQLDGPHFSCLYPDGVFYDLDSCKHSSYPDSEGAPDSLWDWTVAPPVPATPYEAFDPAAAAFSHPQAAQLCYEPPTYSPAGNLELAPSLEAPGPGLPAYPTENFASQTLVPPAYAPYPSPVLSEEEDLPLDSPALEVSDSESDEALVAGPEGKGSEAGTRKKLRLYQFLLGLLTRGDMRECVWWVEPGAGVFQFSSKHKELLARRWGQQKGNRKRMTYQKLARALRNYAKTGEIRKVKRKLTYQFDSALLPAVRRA
# Outline: as §1
# [7] = biological target: T5, ELK3 (Homo sapiens, UniProt P41970 1-407)
# T5 sequence: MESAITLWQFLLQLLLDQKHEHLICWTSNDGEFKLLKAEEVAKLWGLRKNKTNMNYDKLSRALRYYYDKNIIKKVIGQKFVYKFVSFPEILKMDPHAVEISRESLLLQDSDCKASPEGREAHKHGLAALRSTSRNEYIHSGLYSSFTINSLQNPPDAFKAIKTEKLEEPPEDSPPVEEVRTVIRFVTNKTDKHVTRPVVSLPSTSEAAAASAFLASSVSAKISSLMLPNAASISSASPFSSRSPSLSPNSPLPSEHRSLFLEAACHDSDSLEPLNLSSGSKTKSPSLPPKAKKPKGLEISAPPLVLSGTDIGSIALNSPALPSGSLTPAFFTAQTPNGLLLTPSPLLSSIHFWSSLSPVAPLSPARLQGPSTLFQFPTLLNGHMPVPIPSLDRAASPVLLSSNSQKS
# Outline: as §1
# [8] = biological target: T6, FEV (Homo sapiens, UniProt Q99581 1-238)
# T6 sequence: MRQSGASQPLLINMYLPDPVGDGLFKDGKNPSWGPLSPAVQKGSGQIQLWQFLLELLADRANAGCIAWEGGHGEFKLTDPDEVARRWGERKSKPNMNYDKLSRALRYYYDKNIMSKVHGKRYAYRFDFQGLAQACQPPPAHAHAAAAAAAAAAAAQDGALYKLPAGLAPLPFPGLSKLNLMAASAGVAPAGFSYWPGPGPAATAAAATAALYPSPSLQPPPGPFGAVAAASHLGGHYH
# Outline: as §1
# [9] = biological target: ETV5 (Homo sapiens, UniProt P41161 1-510)
# Sequence of ETV5 (P41161 whole entry): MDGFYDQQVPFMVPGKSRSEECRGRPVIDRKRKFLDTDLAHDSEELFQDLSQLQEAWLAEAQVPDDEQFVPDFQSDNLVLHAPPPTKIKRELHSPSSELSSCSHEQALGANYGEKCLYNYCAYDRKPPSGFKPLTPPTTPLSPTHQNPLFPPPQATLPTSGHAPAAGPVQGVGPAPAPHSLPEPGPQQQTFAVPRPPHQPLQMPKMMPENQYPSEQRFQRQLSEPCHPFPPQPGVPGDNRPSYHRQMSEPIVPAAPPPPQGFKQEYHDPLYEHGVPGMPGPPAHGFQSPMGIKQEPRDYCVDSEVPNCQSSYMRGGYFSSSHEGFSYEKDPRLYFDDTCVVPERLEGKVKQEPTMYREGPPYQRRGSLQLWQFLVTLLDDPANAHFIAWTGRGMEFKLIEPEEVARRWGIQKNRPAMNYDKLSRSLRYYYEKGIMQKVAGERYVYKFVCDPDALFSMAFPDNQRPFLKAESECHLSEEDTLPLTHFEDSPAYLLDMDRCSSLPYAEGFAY
# Outline: as §1
# [10] = biological target: ELF4 (Homo sapiens, UniProt Q99607 1-663)
# Sequence of ELF4 (Q99607 whole entry): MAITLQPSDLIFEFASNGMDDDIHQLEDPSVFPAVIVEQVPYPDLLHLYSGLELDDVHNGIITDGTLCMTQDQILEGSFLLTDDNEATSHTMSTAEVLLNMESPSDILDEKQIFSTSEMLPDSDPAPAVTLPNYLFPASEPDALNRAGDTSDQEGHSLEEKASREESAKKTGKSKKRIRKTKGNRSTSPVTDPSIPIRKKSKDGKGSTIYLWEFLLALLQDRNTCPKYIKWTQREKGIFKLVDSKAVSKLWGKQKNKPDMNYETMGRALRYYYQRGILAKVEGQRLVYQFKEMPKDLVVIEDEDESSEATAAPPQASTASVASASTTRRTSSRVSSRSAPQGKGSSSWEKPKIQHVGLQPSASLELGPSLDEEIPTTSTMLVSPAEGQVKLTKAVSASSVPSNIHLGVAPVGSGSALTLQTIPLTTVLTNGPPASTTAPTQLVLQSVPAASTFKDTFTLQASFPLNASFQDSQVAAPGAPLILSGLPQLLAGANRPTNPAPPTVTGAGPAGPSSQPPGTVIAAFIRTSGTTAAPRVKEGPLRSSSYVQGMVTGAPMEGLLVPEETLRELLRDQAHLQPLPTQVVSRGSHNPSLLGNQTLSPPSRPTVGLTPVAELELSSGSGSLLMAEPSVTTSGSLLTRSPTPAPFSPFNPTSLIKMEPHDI
# Outline: as §1
# [11] = biological target: T7, ETV3L (Homo sapiens, UniProt Q6ZN32 1-361)
# T7 sequence: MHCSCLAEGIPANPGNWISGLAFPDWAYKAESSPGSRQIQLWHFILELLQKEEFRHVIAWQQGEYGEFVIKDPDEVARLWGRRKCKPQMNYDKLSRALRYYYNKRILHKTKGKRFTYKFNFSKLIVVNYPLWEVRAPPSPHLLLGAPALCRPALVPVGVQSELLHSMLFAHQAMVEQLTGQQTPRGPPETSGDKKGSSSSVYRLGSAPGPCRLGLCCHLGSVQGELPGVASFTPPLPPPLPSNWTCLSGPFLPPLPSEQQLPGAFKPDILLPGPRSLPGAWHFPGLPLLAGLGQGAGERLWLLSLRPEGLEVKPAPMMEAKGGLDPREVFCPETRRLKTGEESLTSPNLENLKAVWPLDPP
# Outline: as §1
# [12] = biological target: T8, ETS2 (Homo sapiens, UniProt P15036 1-469)
# T8 sequence: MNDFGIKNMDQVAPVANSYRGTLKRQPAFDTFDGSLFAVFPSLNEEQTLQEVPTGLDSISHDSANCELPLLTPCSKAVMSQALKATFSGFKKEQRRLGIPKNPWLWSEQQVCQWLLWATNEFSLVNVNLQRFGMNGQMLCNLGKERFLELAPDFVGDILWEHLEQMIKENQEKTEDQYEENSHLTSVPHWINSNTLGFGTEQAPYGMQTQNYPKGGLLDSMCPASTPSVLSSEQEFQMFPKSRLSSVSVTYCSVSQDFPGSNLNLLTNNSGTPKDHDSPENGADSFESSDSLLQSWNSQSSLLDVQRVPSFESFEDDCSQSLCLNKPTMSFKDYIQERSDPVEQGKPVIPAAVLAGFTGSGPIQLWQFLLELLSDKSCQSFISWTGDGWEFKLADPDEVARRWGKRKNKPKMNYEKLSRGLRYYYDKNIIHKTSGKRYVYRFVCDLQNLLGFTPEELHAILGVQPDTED
# Outline: as §1
# [13] = biological target: T9, SPDEF (Homo sapiens, UniProt O95238 1-335)
# T9 sequence: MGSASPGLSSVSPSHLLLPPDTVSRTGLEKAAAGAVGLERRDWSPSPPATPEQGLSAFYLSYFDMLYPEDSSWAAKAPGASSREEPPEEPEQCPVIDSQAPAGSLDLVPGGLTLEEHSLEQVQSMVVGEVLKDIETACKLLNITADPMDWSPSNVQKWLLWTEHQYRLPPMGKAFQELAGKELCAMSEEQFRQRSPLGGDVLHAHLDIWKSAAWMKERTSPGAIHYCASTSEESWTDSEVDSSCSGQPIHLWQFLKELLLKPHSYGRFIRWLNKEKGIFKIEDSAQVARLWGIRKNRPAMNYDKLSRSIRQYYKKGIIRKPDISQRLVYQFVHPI
# Outline: as §1
# [14] = biological target: T10, ETV3 (Homo sapiens, UniProt P41162-2 1-143)
# T10 sequence: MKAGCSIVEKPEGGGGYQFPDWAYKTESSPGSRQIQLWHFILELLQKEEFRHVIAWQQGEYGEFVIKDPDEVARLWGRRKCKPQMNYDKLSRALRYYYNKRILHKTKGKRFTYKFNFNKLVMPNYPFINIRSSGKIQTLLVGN
# Outline: as §1
# [15] = biological target: ETV6 (Homo sapiens, UniProt P41212 1-452)
# Sequence of ETV6 (P41212 whole entry): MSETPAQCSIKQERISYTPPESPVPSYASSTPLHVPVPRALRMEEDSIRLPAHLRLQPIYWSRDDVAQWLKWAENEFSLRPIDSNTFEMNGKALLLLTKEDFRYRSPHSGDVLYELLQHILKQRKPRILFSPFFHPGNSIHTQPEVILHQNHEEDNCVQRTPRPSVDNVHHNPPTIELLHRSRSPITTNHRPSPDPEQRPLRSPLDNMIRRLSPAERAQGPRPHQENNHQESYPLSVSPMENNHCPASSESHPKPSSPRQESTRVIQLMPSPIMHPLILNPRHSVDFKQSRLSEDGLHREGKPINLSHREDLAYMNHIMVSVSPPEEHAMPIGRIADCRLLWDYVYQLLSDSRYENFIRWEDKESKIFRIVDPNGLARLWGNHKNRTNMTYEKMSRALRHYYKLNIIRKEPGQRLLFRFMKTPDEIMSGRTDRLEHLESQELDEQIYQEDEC
# Outline: as §1
sequence,measurement,setting,value
AGGACC,binding signal,[1],"1.07 fold enrichment (6-mer frequency, TF over GST control)"
same,binding signal,[2],"1.07 fold enrichment (6-mer frequency, TF over GST control)"
same,binding signal,[3],"1.09 fold enrichment (6-mer frequency, TF over GST control)"
same,binding signal,[4],"1.06 fold enrichment (6-mer frequency, TF over GST control)"
same,binding signal,[5],"1.02 fold enrichment (6-mer frequency, TF over GST control)"
same,binding signal,[6],"1.05 fold enrichment (6-mer frequency, TF over GST control)"
same,binding signal,[7],"1.15 fold enrichment (6-mer frequency, TF over GST control)"
same,binding signal,[8],"1.07 fold enrichment (6-mer frequency, TF over GST control)"
same,binding signal,[9],"1.04 fold enrichment (6-mer frequency, TF over GST control)"
same,binding signal,[10],"1.06 fold enrichment (6-mer frequency, TF over GST control)"
same,binding signal,[11],"1.07 fold enrichment (6-mer frequency, TF over GST control)"
same,binding signal,[12],"1.04 fold enrichment (6-mer frequency, TF over GST control)"
same,binding signal,[13],"1.06 fold enrichment (6-mer frequency, TF over GST control)"
same,binding signal,[14],"1.03 fold enrichment (6-mer frequency, TF over GST control)"
same,binding signal,[15],"1.02 fold enrichment (6-mer frequency, TF over GST control)"
